Assay outcomes (PubChem)
Bcl-W Bim block = disrupts Bim peptide binding to human Bcl-W; actives 0.02% (n = 190,000); bead-based flow cytometry; Q92843; inhibition, % at 10 µM;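 further: 0% = bound tracer without compound and 100% = peptide blocker; higher means less fluorescent Bim peptide bound to Bcl-W beads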
Target sequence (Q92843 whole entry, looked up): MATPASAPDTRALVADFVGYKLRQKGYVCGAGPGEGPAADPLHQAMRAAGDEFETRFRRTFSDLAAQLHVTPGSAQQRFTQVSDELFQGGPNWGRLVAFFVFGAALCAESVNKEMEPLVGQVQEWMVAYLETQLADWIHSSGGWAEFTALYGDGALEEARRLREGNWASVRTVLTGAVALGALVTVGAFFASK
Bcl-2 Bim block = disrupts Bim peptide binding to human Bcl-2; P10415; Bead-based flow cytometry, Bim peptide-Bcl-2 binding; inhibition, % at 10 µM; actives 0.06% (n = 190,000); AID 950; in the data active means inhibition above about 40%;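 further: 0% = no compound wells with probe peptide and 100% = reference peptide inhibitor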
Furin inh = human furin inhibition. purified furin, fluorogenic substrate cleavage. inhibition, % at 20 µM or 30 µM. actives 0.061% (n = 220,000); in the data active means inhibition above about 25%
Bim-Bcl-XL = human Bim-Bcl-XL interaction inhibition. Bim peptide-Bcl-XL binding, bead flow cytometry, fluorescence. inhibition, % at 10 µM. Q07817. actives 0.04% (n = 190,000)
Bim-Bfl-1 = disrupts Bim binding to human Bfl-1 | Q16548 | Bead-based flow cytometry, Bim-Bfl-1 binding inhibition | inhibition, % at 10 µM | actives 0.12% (n = 190,000) | AID 1008;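 further: 0% = wells without compound plus tracer and 100% = blocker peptide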
Target sequence (Q16548 whole entry, looked up): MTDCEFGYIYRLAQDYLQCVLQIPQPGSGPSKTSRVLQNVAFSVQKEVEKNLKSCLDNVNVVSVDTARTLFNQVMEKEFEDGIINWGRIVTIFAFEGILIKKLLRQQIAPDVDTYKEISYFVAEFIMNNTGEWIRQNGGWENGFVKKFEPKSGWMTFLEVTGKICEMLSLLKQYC
Bim-Bcl-B = human Bim-Bcl-B interaction inhibition. bead-based flow cytometry, Bim peptide-Bcl-B binding. inhibition, % at 10 µM. actives 0.073% (n = 190,000). AID 951;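 further: 0% = tracer peptide without compound and 100% = reference inhibitor peptide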
* marks the source's active call; other numbers are inactive results. An excerpt weighted towards active compounds, which were near 0.25% of everything screened. Unless noted, no stated cut-off is given here; in the data, active means inhibition above about 40%.

`c1ccc(Nc2cccc(Nc3ccccc3)n2)cc1` gave Bcl-W Bim block 47*, Bcl-2 Bim block 30, Furin inh -10, Bim-Bcl-XL 15, Bim-Bfl-1 68* and Bim-Bcl-B 13.
`COc1ccc(-c2noc(COc3ccc4c(c3)OCO4)n2)cc1OC` gave Bcl-W Bim block 18, Bcl-2 Bim block 85*, Furin inh -22 and Bim-Bcl-XL 23.
CCCC(=O)Nc1cccc(Oc2nc(C)cc(C)c2C#N)c1 was read as Bcl-W Bim block -1, Bcl-2 Bim block -3, Furin inh 37*, Bim-Bcl-XL -1, Bim-Bfl-1 -1 and Bim-Bcl-B 0.
For O=C(C1CCC(Cn2c(=S)[nH]c3ccccc3c2=O)CC1)N1CCN(c2ccccn2)CC1 (stereo not drawn) the results were Bcl-W Bim block 7, Bcl-2 Bim block 37, Furin inh -24, Bim-Bcl-XL 7, Bim-Bfl-1 13 and Bim-Bcl-B 52*.
`CSc1n[nH]c2nc3c(c(=O)n12)C1(CCCC1)Cc1ccccc1-3` gave Bcl-W Bim block 33, Bcl-2 Bim block 31, Furin inh -18, Bim-Bcl-XL 40*, Bim-Bfl-1 44* and Bim-Bcl-B 31.
For Cc1cc(C)c(C#N)c(Oc2ccc(O)cc2)n1 the results were Bcl-W Bim block 0, Bcl-2 Bim block -8, Furin inh -1, Bim-Bcl-XL -3, Bim-Bfl-1 -9 and Bim-Bcl-B -6.
For Cc1c(N=C2C=CC(=O)c3ccccc32)c(=O)n(-c2ccccc2)n1C the results were Bcl-W Bim block 10, Bcl-2 Bim block 16, Furin inh -12, Bim-Bcl-XL 2, Bim-Bfl-1 53* and Bim-Bcl-B -12.
`CN(C)c1ccc(/C=C2\SC(=O)N(CC(O)Cn3c4ccccc4c4ccccc43)C2=O)cc1` (stereo not drawn) gave Bcl-W Bim block 4, Bcl-2 Bim block 7, Furin inh -13, Bim-Bcl-XL 5, Bim-Bfl-1 2 and Bim-Bcl-B 5.
COCCSc1nnc(NC(=O)C2CC(=O)N(c3ccccc3)C2)s1 (stereo not drawn) was read as Bcl-W Bim block -2, Bcl-2 Bim block -4, Furin inh 1, Bim-Bcl-XL -2, Bim-Bfl-1 -7 and Bim-Bcl-B -8.
`N#CC(c1ccc(O)cc1)N1CCOCC1` (stereo not drawn) gave Bcl-W Bim block -3, Bcl-2 Bim block -9, Furin inh 1, Bim-Bcl-XL -3, Bim-Bfl-1 -9 and Bim-Bcl-B -2.
Screening O=C(C[n+]1ccc(C(=O)NCCCO)cc1)c1cccc(Br)c1 returned Furin inh -20.
COc1ccc(N2CCN(C(=O)c3cc(=O)[nH]c4ccccc34)CC2)cc1 was read as Bcl-W Bim block 1, Bcl-2 Bim block 80*, Furin inh -10, Bim-Bcl-XL 8, Bim-Bfl-1 58* and Bim-Bcl-B 74*.
CCCC(=O)N(CCN(Cc1ccccc1)C(=O)CCC)Cc1ccccc1 was read as Bcl-W Bim block 1, Bcl-2 Bim block 0, Furin inh -7, Bim-Bcl-XL 0, Bim-Bfl-1 -2 and Bim-Bcl-B 1.
For O=C(CCN1C(=O)c2ccccc2C1=O)N(CCO)Cc1ccccc1 the results were Bcl-W Bim block 0, Bcl-2 Bim block 0, Furin inh 27*, Bim-Bcl-XL -3, Bim-Bfl-1 0 and Bim-Bcl-B -1.
Cn1cc(-c2cc(C(=O)O)on2)cn1 was read as Furin inh -11.
`O=C(CSc1nncs1)NC(=O)NC1CCCC1` gave Bcl-W Bim block -4, Bcl-2 Bim block 0, Furin inh -23, Bim-Bcl-XL -2, Bim-Bfl-1 -5 and Bim-Bcl-B -7.
Screening Nc1nc2c(s1)CCc1c-2cnn1-c1ccccc1 returned Bcl-W Bim block 30, Bcl-2 Bim block 18, Furin inh -10, Bim-Bcl-XL 12, Bim-Bfl-1 41* and Bim-Bcl-B 11.
For CC(CCc1ccccc1)NC(=O)C1CCN(S(=O)(=O)N2CCOCC2)CC1 (stereo not drawn) the results were Bcl-W Bim block -7, Bcl-2 Bim block -5, Furin inh -23, Bim-Bcl-XL -8, Bim-Bfl-1 -3 and Bim-Bcl-B -11.
